Test results published in paper PMC7862700, “An all-to-all approach to the identification of sequence-specific readers for epigenetic DNA modifications on cytosine”.

Tests used:
Experiment in all cases: DAPPL (digital affinity profiling via proximity ligation, sequencing); 10 mM Tris-HCl pH 7.5, 50 mM NaCl, 1 mM DTT, 4% glycerol, room temperature, 30 min; GST-TFs on glutathione beads, 16-mer random dsDNA library, 0.1% formaldehyde crosslink after washing; high values mean tight binding
FEV = target: T1, FEV (Homo sapiens, UniProt Q99581 1-238); conditions: protein: recombinant; tags: N-terminal GST; dsDNA, one strand shown
T1 sequence: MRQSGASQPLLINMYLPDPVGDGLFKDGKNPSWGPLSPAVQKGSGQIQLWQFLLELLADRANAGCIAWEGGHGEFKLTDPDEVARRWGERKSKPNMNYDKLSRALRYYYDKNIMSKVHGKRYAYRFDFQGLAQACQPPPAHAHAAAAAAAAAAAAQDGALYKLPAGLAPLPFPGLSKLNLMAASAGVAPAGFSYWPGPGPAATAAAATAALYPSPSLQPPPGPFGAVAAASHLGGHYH
Procedure, shortened: (§1)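 Pools were built from human transcription factors expressed in yeast as GST fusions, captured on glutathione beads and DNA-barcoded, along with a tag-only sample. Incubation with 200 nmole of a 16-mer random double-stranded DNA library lasted 30 min at room temperature in Tris/NaCl/DTT/glycerol buffer, and was followed by washing, 0.1% formaldehyde crosslinking, proximity ligation, PCR amplification and Illumina NextSeq500 sequencing. Binding signal is the quotient of each hexamer's read frequency for a factor and its frequency for the tag-only sample.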

ETV5 = ETV5 (Homo sapiens, UniProt P41161 1-510); conditions: protein: recombinant; tags: N-terminal GST; dsDNA, one strand shown
ETV5, sequence (P41161 whole entry): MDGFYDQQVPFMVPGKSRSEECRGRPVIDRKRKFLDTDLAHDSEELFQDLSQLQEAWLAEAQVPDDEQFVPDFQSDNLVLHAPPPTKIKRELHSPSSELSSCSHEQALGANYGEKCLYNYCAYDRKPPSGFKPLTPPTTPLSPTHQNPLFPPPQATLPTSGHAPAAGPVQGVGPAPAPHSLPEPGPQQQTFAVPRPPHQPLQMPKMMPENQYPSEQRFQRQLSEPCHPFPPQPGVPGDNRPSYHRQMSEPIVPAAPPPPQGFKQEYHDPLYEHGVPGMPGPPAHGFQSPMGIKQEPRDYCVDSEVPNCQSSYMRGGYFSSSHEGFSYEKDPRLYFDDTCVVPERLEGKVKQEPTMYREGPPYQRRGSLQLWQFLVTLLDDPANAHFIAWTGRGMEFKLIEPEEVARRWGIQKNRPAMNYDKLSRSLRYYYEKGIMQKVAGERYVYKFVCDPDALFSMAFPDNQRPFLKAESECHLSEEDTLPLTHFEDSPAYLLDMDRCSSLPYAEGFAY
Procedure, shortened: as §1

HSF1 = HSF1 (Homo sapiens, UniProt Q00613 1-529); conditions: protein: recombinant; tags: N-terminal GST; chain copies: 3; dsDNA, one strand shown
HSF1, sequence (Q00613 whole entry): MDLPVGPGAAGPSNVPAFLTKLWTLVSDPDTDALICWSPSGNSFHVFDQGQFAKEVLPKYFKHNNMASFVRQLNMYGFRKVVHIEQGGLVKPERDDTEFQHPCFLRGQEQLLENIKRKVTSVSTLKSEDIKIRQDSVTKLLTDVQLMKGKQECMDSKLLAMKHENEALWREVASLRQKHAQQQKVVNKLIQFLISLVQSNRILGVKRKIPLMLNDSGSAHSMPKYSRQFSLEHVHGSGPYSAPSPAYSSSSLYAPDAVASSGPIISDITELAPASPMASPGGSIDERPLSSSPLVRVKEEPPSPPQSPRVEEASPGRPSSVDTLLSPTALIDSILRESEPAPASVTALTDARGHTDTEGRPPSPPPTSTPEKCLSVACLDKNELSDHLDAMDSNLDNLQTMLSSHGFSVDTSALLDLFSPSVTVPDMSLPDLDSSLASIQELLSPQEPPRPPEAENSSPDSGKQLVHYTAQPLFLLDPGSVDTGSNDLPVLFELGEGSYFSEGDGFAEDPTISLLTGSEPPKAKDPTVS
Procedure, shortened: as §1

SPIC = target: T2, SPIC (Homo sapiens, UniProt Q8N5J4 1-248); conditions: protein: recombinant; tags: N-terminal GST; dsDNA, one strand shown
T2 sequence: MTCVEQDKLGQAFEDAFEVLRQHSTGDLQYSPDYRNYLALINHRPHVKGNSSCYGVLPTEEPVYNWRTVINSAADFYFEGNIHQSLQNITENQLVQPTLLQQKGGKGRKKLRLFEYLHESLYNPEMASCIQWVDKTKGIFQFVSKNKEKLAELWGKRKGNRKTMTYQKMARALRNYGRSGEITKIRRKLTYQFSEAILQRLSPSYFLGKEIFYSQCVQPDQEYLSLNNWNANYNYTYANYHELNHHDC
Procedure, shortened: as §1

ELF4 = ELF4 (Homo sapiens, UniProt Q99607 1-663); conditions: protein: recombinant; tags: N-terminal GST; dsDNA, one strand shown
ELF4, sequence (Q99607 whole entry): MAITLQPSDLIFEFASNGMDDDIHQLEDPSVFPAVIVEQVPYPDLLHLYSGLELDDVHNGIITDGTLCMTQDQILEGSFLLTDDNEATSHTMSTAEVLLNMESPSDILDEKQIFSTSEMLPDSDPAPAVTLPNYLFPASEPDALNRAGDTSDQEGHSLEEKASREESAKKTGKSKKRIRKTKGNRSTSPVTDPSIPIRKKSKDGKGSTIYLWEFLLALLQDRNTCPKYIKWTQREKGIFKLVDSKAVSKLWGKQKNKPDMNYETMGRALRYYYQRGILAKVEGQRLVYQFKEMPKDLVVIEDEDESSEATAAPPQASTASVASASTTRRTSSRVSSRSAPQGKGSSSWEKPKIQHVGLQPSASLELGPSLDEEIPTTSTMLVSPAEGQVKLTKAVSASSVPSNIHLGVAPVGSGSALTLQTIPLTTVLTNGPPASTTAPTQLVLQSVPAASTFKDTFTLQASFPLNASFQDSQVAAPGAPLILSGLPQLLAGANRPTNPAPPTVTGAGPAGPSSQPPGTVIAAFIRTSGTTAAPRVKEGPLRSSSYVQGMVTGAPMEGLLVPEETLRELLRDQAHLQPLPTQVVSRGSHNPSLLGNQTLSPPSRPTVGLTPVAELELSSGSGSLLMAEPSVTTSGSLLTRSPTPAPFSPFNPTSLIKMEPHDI
Procedure, shortened: as §1

ELK4 = target: T3, ELK4 (Homo sapiens, UniProt P28324-2 1-405); conditions: protein: recombinant; tags: N-terminal GST; dsDNA, one strand shown
T3 sequence: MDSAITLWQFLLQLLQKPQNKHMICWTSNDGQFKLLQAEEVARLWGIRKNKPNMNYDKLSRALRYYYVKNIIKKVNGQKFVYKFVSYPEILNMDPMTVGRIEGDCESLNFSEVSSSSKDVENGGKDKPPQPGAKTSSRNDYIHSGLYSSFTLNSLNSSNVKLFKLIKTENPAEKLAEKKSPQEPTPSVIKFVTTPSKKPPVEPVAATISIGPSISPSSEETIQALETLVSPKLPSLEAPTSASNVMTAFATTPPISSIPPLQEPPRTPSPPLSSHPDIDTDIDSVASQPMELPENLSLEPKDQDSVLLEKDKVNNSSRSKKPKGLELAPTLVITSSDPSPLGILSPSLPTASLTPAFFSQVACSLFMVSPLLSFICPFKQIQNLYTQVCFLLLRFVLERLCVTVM
Procedure, shortened: as §1

ETV2 = target: T4, ETV2 (Homo sapiens, UniProt O00321 1-342); conditions: protein: recombinant; tags: N-terminal GST; dsDNA, one strand shown
T4 sequence: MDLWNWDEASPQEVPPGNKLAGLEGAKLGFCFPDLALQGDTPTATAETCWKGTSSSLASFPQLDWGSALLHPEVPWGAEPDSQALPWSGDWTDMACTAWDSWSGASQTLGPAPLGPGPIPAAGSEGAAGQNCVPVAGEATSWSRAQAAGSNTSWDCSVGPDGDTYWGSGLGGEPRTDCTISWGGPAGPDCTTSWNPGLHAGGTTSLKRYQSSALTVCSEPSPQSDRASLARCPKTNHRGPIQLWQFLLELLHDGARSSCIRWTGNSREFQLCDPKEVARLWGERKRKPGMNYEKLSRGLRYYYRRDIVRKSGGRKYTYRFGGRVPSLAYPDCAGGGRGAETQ
Procedure, shortened: as §1

ELF3 = target: T5, ELF3 (Homo sapiens, UniProt P78545 1-371); conditions: protein: recombinant; tags: N-terminal GST; dsDNA, one strand shown
T5 sequence: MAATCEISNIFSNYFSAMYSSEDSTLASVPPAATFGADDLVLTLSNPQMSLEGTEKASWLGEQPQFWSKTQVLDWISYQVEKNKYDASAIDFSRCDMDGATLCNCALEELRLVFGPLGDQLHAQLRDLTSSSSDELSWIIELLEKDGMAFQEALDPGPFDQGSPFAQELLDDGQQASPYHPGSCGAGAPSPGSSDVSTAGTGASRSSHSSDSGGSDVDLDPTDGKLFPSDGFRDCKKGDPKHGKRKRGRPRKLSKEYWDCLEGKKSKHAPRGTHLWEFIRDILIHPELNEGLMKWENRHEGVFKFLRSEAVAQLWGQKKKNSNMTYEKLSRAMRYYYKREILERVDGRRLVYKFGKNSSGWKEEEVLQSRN
Procedure, shortened: as §1

CRX = CRX (Homo sapiens, UniProt O43186 1-299); conditions: protein: recombinant; tags: N-terminal GST; dsDNA, one strand shown
CRX, sequence (O43186 whole entry): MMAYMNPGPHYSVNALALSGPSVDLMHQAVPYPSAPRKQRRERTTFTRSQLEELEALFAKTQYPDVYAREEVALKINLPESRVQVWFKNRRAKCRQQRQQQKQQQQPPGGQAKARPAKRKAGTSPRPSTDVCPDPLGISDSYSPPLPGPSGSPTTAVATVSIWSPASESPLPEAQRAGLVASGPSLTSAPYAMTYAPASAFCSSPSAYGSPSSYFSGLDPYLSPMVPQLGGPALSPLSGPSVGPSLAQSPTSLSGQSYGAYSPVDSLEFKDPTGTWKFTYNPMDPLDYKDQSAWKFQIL
Procedure, shortened: as §1

ETV1 = ETV1 (Homo sapiens, UniProt P50549 1-477); conditions: protein: recombinant; tags: N-terminal GST; dsDNA, one strand shown
ETV1, sequence (P50549 whole entry): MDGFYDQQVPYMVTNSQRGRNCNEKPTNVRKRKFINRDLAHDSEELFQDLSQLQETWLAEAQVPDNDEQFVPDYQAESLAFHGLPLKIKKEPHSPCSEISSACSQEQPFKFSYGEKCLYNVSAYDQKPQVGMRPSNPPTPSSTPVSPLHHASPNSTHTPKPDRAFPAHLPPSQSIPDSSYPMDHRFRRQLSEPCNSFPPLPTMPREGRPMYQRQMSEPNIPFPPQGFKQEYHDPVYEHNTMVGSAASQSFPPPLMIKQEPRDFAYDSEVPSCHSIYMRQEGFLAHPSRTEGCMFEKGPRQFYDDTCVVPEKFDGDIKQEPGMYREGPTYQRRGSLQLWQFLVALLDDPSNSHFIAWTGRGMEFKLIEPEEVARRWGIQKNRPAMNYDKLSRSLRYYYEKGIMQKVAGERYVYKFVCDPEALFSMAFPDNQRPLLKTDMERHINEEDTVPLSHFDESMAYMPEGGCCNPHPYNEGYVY
Procedure, shortened: as §1

ERF = target: T6, ERF (Homo sapiens, UniProt P50548 1-548); conditions: protein: recombinant; tags: N-terminal GST; dsDNA, one strand shown
T6 sequence: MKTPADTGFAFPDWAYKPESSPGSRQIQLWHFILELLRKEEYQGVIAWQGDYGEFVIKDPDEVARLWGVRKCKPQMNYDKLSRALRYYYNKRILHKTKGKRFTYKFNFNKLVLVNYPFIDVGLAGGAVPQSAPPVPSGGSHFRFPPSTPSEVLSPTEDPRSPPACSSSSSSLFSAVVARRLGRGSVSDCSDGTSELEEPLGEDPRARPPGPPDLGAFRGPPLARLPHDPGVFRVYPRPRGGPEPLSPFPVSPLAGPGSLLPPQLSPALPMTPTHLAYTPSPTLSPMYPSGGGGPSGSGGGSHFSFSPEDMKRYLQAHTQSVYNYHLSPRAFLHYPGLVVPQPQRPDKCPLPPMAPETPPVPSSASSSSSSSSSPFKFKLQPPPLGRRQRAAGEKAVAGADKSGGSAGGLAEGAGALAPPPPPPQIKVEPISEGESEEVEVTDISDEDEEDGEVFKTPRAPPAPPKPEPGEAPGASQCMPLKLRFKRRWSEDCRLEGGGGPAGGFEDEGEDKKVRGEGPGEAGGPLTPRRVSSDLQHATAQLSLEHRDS
Procedure, shortened: as §1

ETV3L = target: T7, ETV3L (Homo sapiens, UniProt Q6ZN32 1-361); conditions: protein: recombinant; tags: N-terminal GST; dsDNA, one strand shown
T7 sequence: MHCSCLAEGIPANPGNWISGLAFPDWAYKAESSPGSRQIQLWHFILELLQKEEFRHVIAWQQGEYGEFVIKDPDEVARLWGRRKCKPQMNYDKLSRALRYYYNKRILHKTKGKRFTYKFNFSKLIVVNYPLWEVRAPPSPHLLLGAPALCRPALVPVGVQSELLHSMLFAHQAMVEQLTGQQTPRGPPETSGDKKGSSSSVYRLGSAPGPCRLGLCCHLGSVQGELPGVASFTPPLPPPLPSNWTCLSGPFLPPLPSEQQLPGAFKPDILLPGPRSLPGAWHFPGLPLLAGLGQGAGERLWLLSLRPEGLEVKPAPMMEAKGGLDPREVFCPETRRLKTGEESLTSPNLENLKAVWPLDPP
Procedure, shortened: as §1

ETS2 = target: T8, ETS2 (Homo sapiens, UniProt P15036 1-469); conditions: protein: recombinant; tags: N-terminal GST; dsDNA, one strand shown
T8 sequence: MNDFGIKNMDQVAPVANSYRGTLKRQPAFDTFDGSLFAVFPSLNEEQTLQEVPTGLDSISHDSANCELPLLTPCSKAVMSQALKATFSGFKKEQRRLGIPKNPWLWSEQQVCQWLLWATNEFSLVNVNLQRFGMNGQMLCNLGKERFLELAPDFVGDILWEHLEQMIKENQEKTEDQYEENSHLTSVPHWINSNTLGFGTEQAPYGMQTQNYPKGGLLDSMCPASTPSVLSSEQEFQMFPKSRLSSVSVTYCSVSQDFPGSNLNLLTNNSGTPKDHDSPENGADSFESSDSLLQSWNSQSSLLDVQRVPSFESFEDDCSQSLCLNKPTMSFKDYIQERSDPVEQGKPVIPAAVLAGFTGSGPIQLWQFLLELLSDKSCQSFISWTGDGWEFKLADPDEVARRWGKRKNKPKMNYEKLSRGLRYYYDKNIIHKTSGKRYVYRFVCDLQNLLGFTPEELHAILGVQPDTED
Procedure, shortened: as §1

SPDEF = target: T9, SPDEF (Homo sapiens, UniProt O95238 1-335); conditions: protein: recombinant; tags: N-terminal GST; dsDNA, one strand shown
T9 sequence: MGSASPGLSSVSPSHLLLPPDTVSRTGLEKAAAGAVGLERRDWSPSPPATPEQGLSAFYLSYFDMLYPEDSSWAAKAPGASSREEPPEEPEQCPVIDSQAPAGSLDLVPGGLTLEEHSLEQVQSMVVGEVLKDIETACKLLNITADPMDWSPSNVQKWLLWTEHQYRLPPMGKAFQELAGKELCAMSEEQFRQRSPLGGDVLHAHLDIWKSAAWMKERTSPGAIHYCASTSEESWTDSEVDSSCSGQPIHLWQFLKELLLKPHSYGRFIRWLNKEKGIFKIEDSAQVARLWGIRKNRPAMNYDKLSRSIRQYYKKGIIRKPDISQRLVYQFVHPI
Procedure, shortened: as §1

ETV7 = target: T10, ETV7 (Homo sapiens, UniProt Q9Y603 1-341); conditions: protein: recombinant; tags: N-terminal GST; dsDNA, one strand shown
T10 sequence: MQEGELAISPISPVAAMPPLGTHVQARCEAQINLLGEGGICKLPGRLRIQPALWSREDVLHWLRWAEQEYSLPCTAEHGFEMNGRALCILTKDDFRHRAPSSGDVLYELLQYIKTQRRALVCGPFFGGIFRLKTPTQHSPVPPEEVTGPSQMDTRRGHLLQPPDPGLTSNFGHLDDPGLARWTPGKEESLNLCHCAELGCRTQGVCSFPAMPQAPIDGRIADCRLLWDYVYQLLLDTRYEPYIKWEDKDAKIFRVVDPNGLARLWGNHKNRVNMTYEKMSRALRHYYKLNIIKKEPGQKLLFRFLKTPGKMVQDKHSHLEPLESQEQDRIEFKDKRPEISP
Procedure, shortened: as §1

ELF5 = target: T11, ELF5 (Homo sapiens, UniProt Q9UKW6-2 1-255); conditions: protein: recombinant; tags: N-terminal GST; dsDNA, one strand shown
T11 sequence: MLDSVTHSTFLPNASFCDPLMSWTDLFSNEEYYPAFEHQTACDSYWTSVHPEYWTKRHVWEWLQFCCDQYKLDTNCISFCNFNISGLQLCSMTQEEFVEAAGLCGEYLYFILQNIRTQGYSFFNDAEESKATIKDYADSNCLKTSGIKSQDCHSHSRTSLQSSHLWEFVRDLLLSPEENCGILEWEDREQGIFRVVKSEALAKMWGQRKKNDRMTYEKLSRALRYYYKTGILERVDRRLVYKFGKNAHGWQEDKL
Procedure, shortened: as §1

ETV3 = target: T12, ETV3 (Homo sapiens, UniProt P41162-2 1-143); conditions: protein: recombinant; tags: N-terminal GST; dsDNA, one strand shown
T12 sequence: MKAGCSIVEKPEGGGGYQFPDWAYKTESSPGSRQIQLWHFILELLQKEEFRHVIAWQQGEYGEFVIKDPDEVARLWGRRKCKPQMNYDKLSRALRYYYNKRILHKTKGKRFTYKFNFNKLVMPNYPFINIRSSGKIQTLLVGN
Procedure, shortened: as §1

ETV6 = ETV6 (Homo sapiens, UniProt P41212 1-452); conditions: protein: recombinant; tags: N-terminal GST; dsDNA, one strand shown
ETV6, sequence (P41212 whole entry): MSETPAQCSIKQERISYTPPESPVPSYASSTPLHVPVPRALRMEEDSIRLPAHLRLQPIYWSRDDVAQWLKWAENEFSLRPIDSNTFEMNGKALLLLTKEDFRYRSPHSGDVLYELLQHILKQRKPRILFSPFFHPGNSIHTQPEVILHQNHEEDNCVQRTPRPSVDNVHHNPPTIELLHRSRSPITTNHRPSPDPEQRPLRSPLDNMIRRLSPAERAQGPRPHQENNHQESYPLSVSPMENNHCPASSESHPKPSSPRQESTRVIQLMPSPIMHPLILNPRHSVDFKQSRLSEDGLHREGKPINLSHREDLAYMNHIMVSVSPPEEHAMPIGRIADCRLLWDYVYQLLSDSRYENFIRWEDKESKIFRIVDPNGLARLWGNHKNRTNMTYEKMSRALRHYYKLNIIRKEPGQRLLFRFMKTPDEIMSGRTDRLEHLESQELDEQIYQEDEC
Procedure, shortened: as §1

## TAATTG
FEV
  binding signal: 1.32 fold enrichment (6-mer frequency, TF over GST control)
ETV5
  binding signal: 1.4 fold enrichment (6-mer frequency, TF over GST control)
HSF1
  binding signal: 1.42 fold enrichment (6-mer frequency, TF over GST control)
SPIC
  binding signal: 1.31 fold enrichment (6-mer frequency, TF over GST control)
ELF4
  binding signal: 1.36 fold enrichment (6-mer frequency, TF over GST control)
ELK4
  binding signal: 1.35 fold enrichment (6-mer frequency, TF over GST control)
ETV2
  binding signal: 1.44 fold enrichment (6-mer frequency, TF over GST control)
ELF3
  binding signal: 1.49 fold enrichment (6-mer frequency, TF over GST control)
CRX
  binding signal: 1.82 fold enrichment (6-mer frequency, TF over GST control)
ETV1
  binding signal: 1.35 fold enrichment (6-mer frequency, TF over GST control)
ERF
  binding signal: 1.35 fold enrichment (6-mer frequency, TF over GST control)
ETV3L
  binding signal: 1.37 fold enrichment (6-mer frequency, TF over GST control)
ETS2
  binding signal: 1.42 fold enrichment (6-mer frequency, TF over GST control)
SPDEF
  binding signal: 1.22 fold enrichment (6-mer frequency, TF over GST control)
ETV7
  binding signal: 1.44 fold enrichment (6-mer frequency, TF over GST control)
ELF5
  binding signal: 1.37 fold enrichment (6-mer frequency, TF over GST control)
ETV3
  binding signal: 1.34 fold enrichment (6-mer frequency, TF over GST control)
ETV6
  binding signal: 1.42 fold enrichment (6-mer frequency, TF over GST control)
